Most compounds without a hit are left out; they make up all but 6.7% or so of the library.
T cruzi growth-1: T. cruzi proliferation inhibition | T. cruzi beta-gal in NIH3T3, GalScreen luminescence, 90 h | inhibition, % at 8.34 µM | 77,000 tested, 5.9% active | AID 624255;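 active = mean inhibition above about 93%, with at least 55% of replicates each passing it, limit read from the data, passing the limit was not always enough; inconclusive = only one of those two conditions holds; inactive = neither condition holds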
C diff HTS: C. difficile growth inhibition; 86,000 tested, 0.25% active; Clostridium difficile clinical isolate growth, OD600, 24 h; hits give low values; growth activity, negative = inhibition, % at 16 µg/mL (by protocol);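 active = mean growth activity at or below -80% and every replicate also at or below -80%; inconclusive = mean at or below -80% but some replicate above -80%; inactive = mean growth activity above -80%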;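 also: 0% = DMSO wells and -100% = levofloxacin 16 µg/mL wells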
Pf Dd2 growth: inhibitors of Plasmodium falciparum Dd2 growth. P. falciparum Dd2 growth, SYBR Green, 72 h; hits give low values. activity change, % at 10 µM. 94,000 tested, 2.3% active; in the data active = activity change below about -80%; inconclusive = no clear call, values can overlap the other calls
T cruzi growth-2: blocks T. cruzi growth in NIH3T3 host cells | AID 651739 | shares compounds with T cruzi growth-1 | 5,600 tested, 72% active | inhibition, % at 8.35 µM | T. cruzi beta-gal in NIH3T3, GalScreen luminescence, 90 h;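 active = mean replicate inhibition above about 95% and at least 55% of replicates individually reaching it, limit read from the data; inconclusive = only one of the two criteria is met; inactive = neither criterion is met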
T cruzi growth-3: Trypanosoma cruzi proliferation inhibition | shares compounds with T cruzi growth-1 | T. cruzi beta-gal in NIH3T3, GalScreen luminescence, 90 h | inhibition, % at 2.09 µM | 5,600 tested, 21% active;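 active = mean inhibition above about 95%, with at least 55% of replicates also reaching it, limit read from the data; inconclusive = meets just one of the two conditions; inactive = meets neither condition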;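 also: plate controls were neutral control median for no effect and positive control median for full effect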
NIH3T3 tox: NIH/3T3 (mouse) viability loss | shares compounds with T cruzi growth-1 | NIH/3T3 viability, CellTiter-Glo ATP luminescence, 90 h | cytotoxicity (signal decrease), % at 8.35 µM | 5,600 tested, 14% active;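 active = mean signal decrease across replicates above about 35% based on untreated-well scatter, with enough replicates individually passing, limit read from the data; inconclusive = no rule stated though some were filed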;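 also: 0% = median of neutral control wells and 100% = median of positive control wells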
NIH3T3 tox 2: NIH/3T3 (mouse) viability loss; AID 651744; 5,600 tested, 56% active; inhibition, % at 24.9 µM; NIH/3T3 viability, CellTiter-Glo ATP luminescence, 90 h; shares compounds with T cruzi growth-1;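 active = mean loss of cell viability signal at or above a set limit, and enough replicates individually reaching it; inconclusive = meets only the mean limit or only the replicate share; inactive = meets neither condition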;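 also: 0% = median of neutral control wells and 100% = median of positive control wells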
The depositor's hits bear a star; ? = inconclusive; . = not tested or not shown.

SMILES	T cruzi growth-1	C diff HTS	Pf Dd2 growth	T cruzi growth-2	T cruzi growth-3	NIH3T3 tox	NIH3T3 tox 2
C/C=C/c1ccc([C@@H]2[C@@H](CO)N3CCCCN(S(=O)(=O)c4cccs4)C[C@H]23)cc1	75	53	-14	.	.	.	.
O=C(C[C@@H]1CC[C@@H]2[C@H](COC[C@@H](O)CN2S(=O)(=O)c2ccc(F)cc2)O1)NCCN1CCCCC1	51	.	1	.	.	.	.
C/C=C/c1ccc([C@H]2[C@@H](CO)N(C(=O)Nc3ccccc3F)[C@H]2C#N)cc1	105*	-2	-2	87	56	10	48*
COc1cccc(CN2[C@@H]3CNC[C@H]2C3c2ccc(/C=C/c3ccccc3)cc2)c1 (stereo not given in full)	.	39	-48	.	.	.	.
CN1[C@H](C(=O)Nc2ccccc2)[C@@H](CO)[C@@H]2Cn3c(ccc(-c4ccccc4)c3=O)[C@@H]21	100*	0	8	59	-20	-1	?
C[C@H]1CN([C@@H](C)CO)C(=O)c2cccc(NC(=O)C3CCCCC3)c2O[C@@H]1CN(C)S(=O)(=O)c1cccs1	1	-5	6	.	.	.	.
C[C@H](CO)N1C[C@H](C)[C@@H](CN(C)C(=O)Cc2ccccn2)Oc2ncc(C#C[C@@H](C)O)cc2C1=O	-45	-3	44	.	.	.	.
C[C@@H]1CCCCO[C@@H](CN(C)C(=O)Nc2ccc(C(F)(F)F)cc2)[C@H](C)CN([C@@H](C)CO)C(=O)c2cc(NC(=O)CCC(F)(F)F)ccc2O1	101*	6	6	106*	35	25	7
C[C@H]1CN([C@@H](C)CO)C(=O)c2cc(C#Cc3cccnc3)cnc2O[C@H]1CN(C)C(=O)CC1CC1	64	-10	-11	.	.	.	.
C[C@@H]1CCCCO[C@@H](CN(C)CC2CC2)[C@@H](C)CN([C@H](C)CO)C(=O)c2cc(NC(=O)CCC(F)(F)F)ccc2O1	95	6	-31	.	.	.	.
C[C@H]1CN([C@@H](C)CO)C(=O)c2cc(NC(=O)Nc3cccc4ccccc34)ccc2O[C@@H]1CN(C)S(=O)(=O)c1cn(C)cn1	13	.	-7	.	.	.	.
COc1ccc2c3c([nH]c2c1)[C@H](CO)N(Cc1ccncc1)CC31CCN(C(=O)c2cccnc2)CC1	.	9	-11	.	.	.	.
Cc1ccc(S(=O)(=O)N(C)C[C@@H]2Oc3ccc(NC(=O)Cc4cn(C)c5ccccc45)cc3C(=O)N([C@H](C)CO)C[C@H]2C)cc1	52	-2	-75	.	.	.	.
CCS(=O)(=O)N1CC2(C1)[C@@H](c1ccccc1)[C@@H](CO)N2Cc1ccc(F)cc1	.	0	-12	.	.	.	.
O=C(c1ccccc1)N1C[C@@H]2[C@H](c3ccccc31)[C@H](CO)N2C(=O)c1ccccn1	-109	1	-2	.	.	.	.
CC(C)CC#Cc1ccc2c(c1)O[C@H](CN(C)CC1CCOCC1)[C@H](C)CN([C@H](C)CO)S2(=O)=O	?	5	-19	108*	85	22	105*
COc1ccccc1S(=O)(=O)N(C)C[C@H]1Oc2ncc(Br)cc2C(=O)N([C@@H](C)CO)C[C@H]1C	.	-5	43	.	.	.	.
N#C[C@@H]1[C@H](c2ccc(C#CC3CCCCC3)cc2)[C@@H](CO)N1C(=O)Nc1ccc(F)cc1	.	-12	?	.	.	.	.
COc1ccc(CN(C)C[C@H]2OCCCC[C@H](C)Oc3ccc(NC(=O)Nc4ccc(C(F)(F)F)cc4)cc3C(=O)N([C@H](C)CO)C[C@H]2C)cc1	48	-26	-69	.	.	.	.
C[C@H]1CN([C@@H](C)CO)C(=O)c2cc(NC(=O)CCN3CCOCC3)ccc2O[C@@H]1CN(C)Cc1ccc(-c2ccccc2)cc1	-20	-13	-6	.	.	.	.
C[C@H]1CN([C@@H](C)CO)S(=O)(=O)c2ccc(C#CC3CC3)cc2O[C@H]1CN(C)C(=O)Nc1cc(F)ccc1F	121*	.	-71	108*	83	17	12
COc1ccc(NC(=O)N(C)C[C@@H]2Oc3ccc(NC(=O)CCC(F)(F)F)cc3CC(=O)N([C@H](C)CO)C[C@H]2C)cc1	-4	-1	-1	.	.	.	.
C[C@H](CO)N1C[C@H](C)[C@@H](CN(C)S(=O)(=O)c2ccc(F)cc2)OCc2ccccc2-c2c(n(C)c3ccccc23)C1=O	0	.	-23	.	.	.	.
C[C@H]1CN([C@@H](C)CO)S(=O)(=O)c2ccc(-c3cccc(F)c3)cc2O[C@H]1CN(C)S(C)(=O)=O	138*	-10	-45	102*	69	29	52*
COc1cccc(-c2ccc3c(c2)O[C@@H](CN(C)Cc2cccnc2)[C@H](C)CN([C@H](C)CO)S3(=O)=O)c1	112*	-5	-52	?	92	56*	104*
SMILES	T cruzi growth-1	C diff HTS	Pf Dd2 growth	T cruzi growth-2	T cruzi growth-3	NIH3T3 tox	NIH3T3 tox 2
C[C@H]1CN([C@@H](C)CO)C(=O)c2cc(C#CC3CCCCC3)cnc2O[C@@H]1CN(C)S(=O)(=O)c1ccccc1	?	1	-30	111*	80	13	87*
C[C@@H]1CN([C@H](C)CO)S(=O)(=O)c2ccc(-c3ccc(F)cc3)cc2O[C@H]1CN(C)C(=O)C1CCC1	73	.	-34	.	.	.	.
COc1ccccc1C#Cc1ccc2c(c1)O[C@@H](CN(C)Cc1cccnc1)[C@H](C)CN([C@H](C)CO)S2(=O)=O	.	6	-47	.	.	.	.
COc1ccc(NC(=O)Nc2ccc3c(c2)C(=O)N([C@H](C)CO)C[C@H](C)[C@@H](CN(C)Cc2ccc(C(F)(F)F)cc2)OCCCC[C@H](C)O3)cc1	72	6	-1	.	.	.	.
C[C@H](CO)N1C[C@H](C)[C@@H](CN(C)S(=O)(=O)c2cccs2)Oc2c(NC(=O)C3CCOCC3)cccc2C1=O	105	6	-16	.	.	.	.
C[C@@H]1CN([C@H](C)CO)C(=O)c2cccc(NS(C)(=O)=O)c2O[C@@H]1CN(C)Cc1ccncc1	39	-1	5	.	.	.	.
Cc1ccc(S(=O)(=O)N(C)C[C@@H]2Oc3ncc(-c4ccncc4)cc3C(=O)N([C@@H](C)CO)C[C@@H]2C)cc1	67	0	-36	.	.	.	.
O=C(C[C@H]1C[C@H]2c3cc(NS(=O)(=O)c4ccc(F)cc4)ccc3O[C@H]2[C@H](CO)O1)N1CCc2ccccc2C1	110*	6	-37	85	26	-7	7
Cc1ccc(-c2ccc3c(c2)O[C@@H](CN(C)Cc2ccncc2)[C@H](C)CN([C@H](C)CO)S3(=O)=O)cc1	123*	-27	-84*	88	100*	98*	106*
CO[C@H]1CN(C)C(=O)c2cc(NS(=O)(=O)c3ccc(C)cc3)ccc2OC[C@@H](C)N(Cc2nccs2)C[C@H]1C	107*	21	-31	104*	25	-3	40*
CNC[C@@H]1Oc2ccc(NS(C)(=O)=O)cc2CC(=O)N([C@H](C)CO)C[C@H]1C	5	2	30	.	.	.	.
CC(C)CC#Cc1ccc([C@@H]2[C@@H](CO)N3CCCCN(C(=O)NC4CCCC4)C[C@H]23)cc1	84	-6	-43	.	.	.	.
C[C@H]1CN([C@@H](C)CO)S(=O)(=O)c2ccc(/C=C/c3ccccc3)cc2O[C@@H]1CN(C)C(=O)c1ccc2c(c1)OCO2	118*	2	-63	104*	61	30	38*
